The list is not random: actives were taken first. Their share in the collection is about 4.1%.
MEKK2mut PB1 HTS – signal of MEK5 binding to mutant human MEKK2 PB1 domain | bead flow cytometry, Alexa488-MEK5 binding to MEKK2 mutant | 290,000 tested, 0.35% active | percent response, % at 10 µM; in the data active = percent response above about 24%, passing the limit was not always enough
CHT block – inhibits the human high affinity choline transporter; CHT-expressing cells, membrane potential dye, choline response; stronger effect = lower value; B-score at 10 µM; AID 488975; 310,000 tested, 0.86% active;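 active = B-score over 3 SD under the library average, and starting fluorescence ratio not unusually high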;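 note: choline stimulus applied at its EC90 after an EC20 pre-addition; B-score computed on integrated fluorescence ratio after choline addition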
MEKK2wt PB1 HTS – raises or lowers MEK5 binding to wildtype human MEKK2 PB1 domain; Q9Y2U5; bead flow cytometry, Alexa488-MEK5 binding to MEKK2 WT; actives lie on both sides; binding response (% of control), % at 10 µM; 290,000 tested, 1.1% active; in the data active = binding response below about 67% or above about 130%
Mot1-301 SUMO – blocks SUMOylation pathway, rescuing yeast Mot1-301 growth | growth rescue, % at 18.8 µM | S. cerevisiae Mot1-301 growth rescue, ATP luminescence, 38.5C; percent above DMSO median, 100 means doubled | 320,000 tested, 1% active;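 active = every valid replicate shows activation above 250% relative to neutral control wells; inactive = the rest, any valid replicate at or below 250%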
CHT allo act – allosterically activates the human high affinity choline transporter. 310,000 tested, 0.49% active. CHT-expressing cells, membrane potential dye, choline EC20; stronger effect = higher value; LV-AA mutant CHT in HEK293 cells. B-score at 10 µM. AID 488977;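 active = initial fluorescence not abnormally high and integrated response B-score, plate-corrected, over 3 SD above library mean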
MEKK3 PB1 HTS – MEKK3-MEK5 PB1 interaction, increase or decrease | Q99759 | binding response (% of control), % at 10 µM | 290,000 tested, 1.4% active | AID 1529 | bead-based flow cytometry, Alexa488-MEK5 binding to MEKK3; actives lie on both sides; 0 = blocked by unlabeled MEK5, 100 = vehicle;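 active = binding response more than 3 SD above or below the average of its plate-row segment, actives on both sides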;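 note: Alexa488 bead fluorescence after subtracting the streptavidin-only scavenger bead signal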
Target sequence (Q99759 whole entry, looked up): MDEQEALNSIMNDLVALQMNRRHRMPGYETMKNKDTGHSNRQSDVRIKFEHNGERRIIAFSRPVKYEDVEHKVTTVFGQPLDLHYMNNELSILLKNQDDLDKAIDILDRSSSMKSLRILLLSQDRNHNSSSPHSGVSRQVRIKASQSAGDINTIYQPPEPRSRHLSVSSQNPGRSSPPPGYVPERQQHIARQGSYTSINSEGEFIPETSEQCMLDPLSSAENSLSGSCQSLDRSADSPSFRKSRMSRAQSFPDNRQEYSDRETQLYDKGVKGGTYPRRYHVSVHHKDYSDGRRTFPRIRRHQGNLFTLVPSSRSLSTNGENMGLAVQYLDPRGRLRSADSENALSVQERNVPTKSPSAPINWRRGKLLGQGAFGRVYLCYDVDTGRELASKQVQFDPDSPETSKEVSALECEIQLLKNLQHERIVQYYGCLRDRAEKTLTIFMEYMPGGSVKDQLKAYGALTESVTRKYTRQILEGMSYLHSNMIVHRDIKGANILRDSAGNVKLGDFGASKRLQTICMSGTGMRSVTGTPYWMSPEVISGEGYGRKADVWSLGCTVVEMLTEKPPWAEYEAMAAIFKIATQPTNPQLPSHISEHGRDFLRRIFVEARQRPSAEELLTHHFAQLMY
CHT act confirm – human CHT activation, confirmatory screen; AID 504833; activation, % at 10 µM; shares compounds with CHT allo act; 2,500 tested, 91% active; CHT-expressing cells, membrane potential dye fluorescence (FDSS); % of choline EC20–EC90 response window; HEK293 expressing CHT LV-AA mutant; choline added at its EC20;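 active = primary screen active, with duplicate mean activation above negative control mean plus 3 SD, cut at about 11% in these data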
HEK293 MP dye – counter-screen for CHT activators: effect in parental HEK293 cells; shares compounds with CHT allo act; membrane potential dye fluorescence (FDSS); measured after EC20 choline addition; ratio readout change at 10 µM, hits read low; 2,500 tested, 62% active; AID 623908;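 active = duplicate-averaged ratio beyond 3 SD from buffer wells, up or down, though filed actives are nearly all decreases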
Large screens that a line does not name were inactive (follow-up assays come after a bar, where shown).

COC(=O)CCCC1=CC2=C(c3ccccc3)C(=O)C(C)(OC(=O)C3CCCC3)C(=O)C2=CN1CCCCO (configuration not stated)	none
COC(=O)c1cc2c(C)[nH]c(C)c2cc(C(=O)OC)c1=O	none | CHT act confirm 30.2 | HEK293 MP dye -45.4
CSc1ccc(S(=O)(=O)NCC(=O)OCC(=O)NCc2cccs2)cc1[N+](=O)[O-]	none (no result: MEKK2mut PB1 HTS, MEKK2wt PB1 HTS, MEKK3 PB1 HTS)
Cc1nc(C)n(CCNS(=O)(=O)c2ccc(C)c(C)c2)n1	none
C/C(=N\Nc1ccccn1)c1ccc(C#N)cc1	none | CHT act confirm 30 | HEK293 MP dye -56
CCOc1ccc(C(C(=O)NC2CCCC2)N(C(=O)c2snc(C(N)=O)c2N)c2cccc(O)c2)cc1 (configuration not stated)	none
Cc1ccc(Nc2c(-c3ccccc3)nc3cnccn23)cc1	none
COc1ccc(CSc2ccc(-c3nc4ccccn4c3NCc3ccccc3)cc2OC)cc1	CHT allo act 8.9 (no result: MEKK2mut PB1 HTS, MEKK2wt PB1 HTS, MEKK3 PB1 HTS) | CHT act confirm 31 | HEK293 MP dye inactive
CN1CCN(/N=C/c2nc(-c3ccccc3)n3ccccc23)CC1	none | CHT act confirm 27 | HEK293 MP dye inactive
CCCCCC[N+](C)(C)CC/C=C1/c2ccccc2Sc2ccc(Cl)cc21	none | CHT act confirm 44.0 | HEK293 MP dye -27.1
CCOc1ccc(N(Cc2ccc(OC)cc2)C(=O)c2ccco2)cc1	none
CCO[C@@H]1OC(C(=O)N2CCOCC2)=C[C@H](c2coc3ccccc3c2=O)[C@H]1CCCO	none
CCCCN(CC)CCNC(=O)CCC(=O)Nc1ccc2nc(N3CCN(C)CC3)cc(C)c2c1	none | CHT act confirm 41.6 | HEK293 MP dye inactive
CCC(C)NC(=O)c1ccccc1NC(=O)c1ccc(CSc2ccccc2)cc1 (configuration not stated)	none
CCOc1ccccc1NC(=O)CSc1nnc(-c2ccco2)o1	CHT allo act 16 | CHT act confirm inactive | HEK293 MP dye inactive
CCCOc1ccc(C(O)C(CN2CCOCC2)c2ccccc2)cc1 (configuration not stated)	none
Cn1c(-c2cccs2)[n+](C)c2ccccc21	CHT allo act 9.8 | CHT act confirm 62 | HEK293 MP dye -56
CC(C(=O)Nc1ccc(Br)cc1)N(C)CC(=O)NCc1ccco1 (configuration not stated)	none (no result: MEKK2mut PB1 HTS, CHT block, MEKK2wt PB1 HTS, CHT allo act, MEKK3 PB1 HTS)
O=C1N=C(O)CN1/N=C/c1ccc(-c2ccc([N+](=O)[O-])cc2)o1	CHT allo act 7.6 | CHT act confirm 32 | HEK293 MP dye -32
O=C(CSc1ncn[nH]1)c1ccc(OC(F)F)cc1	CHT allo act 7.2 | CHT act confirm inactive | HEK293 MP dye inactive
COc1ccccc1C(=O)COC(=O)CNS(=O)(=O)c1ccc(C)c(C)c1	none (no result: MEKK2mut PB1 HTS, MEKK2wt PB1 HTS, MEKK3 PB1 HTS)
CCn1cc(S(=O)(=O)c2ccc(C)cc2)c(=O)c2cc(F)c(N3CCN(C)CC3)cc21	none | CHT act confirm 49 | HEK293 MP dye -49
CCCn1ccnc1SC(C)C(=O)Nc1c(C)n(C)n(-c2ccccc2)c1=O (configuration not stated)	none (no result: MEKK2mut PB1 HTS, CHT block, MEKK2wt PB1 HTS, CHT allo act, MEKK3 PB1 HTS)
CN1CC[n+]2cnc3ccccc3c21	CHT allo act 12.1 | CHT act confirm 78.5 | HEK293 MP dye -72.5
CN1C(=O)C(C)(C)c2cc(S(=O)(=O)NCc3ccc(C(=O)NCc4ccco4)cc3)ccc21	none
CC(C)(C)n1nnnc1C(c1ccc(C(F)(F)F)cc1)N(Cc1ccc(F)cc1)Cc1ccco1 (configuration not stated)	CHT allo act 12 | CHT act confirm 31 | HEK293 MP dye inactive
CCCN(CCC)CCCNC(=S)Nc1ccc2nc(N3CCN(C)CC3)cc(C)c2c1	none | CHT act confirm 52.0 | HEK293 MP dye -26.7
Nc1cccc2nc3ccccc3cc12	CHT allo act 13 | CHT act confirm 27 | HEK293 MP dye -55
CC(C)(C)NS(=O)(=O)c1ccc(NC(=O)Cc2ccccc2[N+](=O)[O-])cc1	none
Cc1ccc(S(=O)(=O)/C(C#N)=C/c2c(N3CCN(C)CC3)nc3c(C)cccn3c2=O)cc1	CHT allo act 7.4 | CHT act confirm 50 | HEK293 MP dye -46
Cc1onc(-c2ccccc2)c1C(=O)/C=C/N(C)C	none
O=C(CNC(=O)c1ccc(Br)o1)NNC(=O)c1ccccc1F	none
Cc1cc(Nc2ccccc2O)c2ccccc2n1	CHT allo act 6.7 | CHT act confirm 39 | HEK293 MP dye -37
CCn1c(SCC(=O)Nc2cccc(NC(=O)c3ccco3)c2)nnc1-c1cccs1	none
O=C1C(NS(=O)(=O)c2cccs2)=C(N2CCOCC2)C(=O)c2ccccc21	CHT allo act 7.17 | CHT act confirm 40.8 | HEK293 MP dye -40.5
Cc1c(C(O)CN2CCN(Cc3ccc4c(c3)OCO4)CC2)c2ccccc2n1C (configuration not stated)	CHT allo act 6.8 | CHT act confirm 31 | HEK293 MP dye -27
CSc1ccc(N=Nc2c(C)[nH]n(C)c2=O)cc1	none
COc1ccc(NC(=S)N2CCN(c3ccccn3)CC2)cc1OC	none
CC(C)C(CCNCc1ccccn1)c1ccc(Cl)cc1 (configuration not stated)	CHT allo act 6.7 | CHT act confirm 17 | HEK293 MP dye inactive
Cc1nc2nc(SCC(=O)NCCCN3CCCCC3)nn2c(C)c1Cc1ccccc1	none
COCCn1nnnc1C(c1ccccn1)N1CCN(c2cc(Cl)ccc2C)CC1 (configuration not stated)	CHT allo act 7.9 | CHT act confirm 15.1 | HEK293 MP dye inactive
Cc1ccc(-n2cc(CN3CCC(CO)(Cc4ccccc4)CC3)cn2)cc1	none
Cc1oc(-c2ccccc2Cl)nc1CN1CCCC1c1ccc(F)cc1 (configuration not stated)	none
O=C(c1ccc([N+](=O)[O-])cc1)N(Cc1cccs1)C1CCS(=O)(=O)C1 (configuration not stated)	none
COC(=O)N/N=C/c1ccc(-c2ccccc2Cl)o1	none
Cc1cc(C)n(-c2nc(SCCN(C)C)c3c4c(sc3n2)COC(C)(C)C4)n1	none | CHT act confirm 40.8 | HEK293 MP dye -45
COc1cc(OC)cc(C(=O)NNC(=S)NCc2ccco2)c1	none
CCC1=[N+](C)c2cccc3cccc(c23)N1C	CHT allo act 9.61 | CHT act confirm 71.3 | HEK293 MP dye -86.3
CCOC(=O)C1(CCc2ccccc2)CCN(Cc2cc(OC)c(OC)cc2OC)CC1	CHT allo act 10 | CHT act confirm 56 | HEK293 MP dye inactive
C[n+]1cn(/N=C/c2ccccc2)c2ccccc21	CHT allo act 6.59 | CHT act confirm 55.5 | HEK293 MP dye -55.2
Cc1cc(N2CCN(Cc3cn(C)nc3-c3cccc(Cl)c3)CC2)cc(C)n1	none

High-throughput results from PubChem.
